The record followed here is PubChem BioAssay (Tox21).

Experiment [1] in a line: qHTS assay for small molecule agonists of the p53 signaling pathway - cell viability (AID 651633; calls by dose curve;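 note: p53RE-bla HCT reporter cells with a stable beta-lactamase p53 reporter; series mostly up to about 83 µM; nearly all actives have a fitted effect of over 30% in size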). The method, boiled down: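 Viability counter-read: CellTiter-Glo luminescence (30 min, room temperature) in the same p53RE-bla plates. These plates had been exposed to compounds for 16 h at 37 C.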
Experiment [2] can be described thus: qHTS assay for small molecules that induce genotoxicity in human embryonic kidney cells expressing luciferase-tagged ATAD5 - cell viability (AID 651634; calls by dose curve; note: nearly all actives have a fitted effect of over 25% in size; note: potency is the fitted concentration of half-maximal effect). The gist of the method: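 Cytotoxicity counter-readout: after 15.5 hr compound treatment at 37C, live-cell protease activity in ATAD5-luciferase HEK293T cells measured by CellTiter-Fluor fluorescence, 30 min development at 37C.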
Background: In qHTS, concentration-response curves come from the screen itself.

The nature of experiment [3]: qHTS assay for small molecule disruptors of the mitochondrial membrane potential - cell viability (AID 720634; calls by dose curve; note: nearly all actives have a fitted effect of over 20% in size; note: potency is the fitted concentration of half-maximal effect). The gist of the method:
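Cytotoxicity was quantified from ATP content by CellTiter-Glo luminescence in the same wells as the MMP dye read-out. HepG2 (2,000 cells/well) were plated overnight and exposed to compounds for 1 hr at 37 C.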

A short description of experiment [4]: qHTS assay for small molecule disruptors of the mitochondrial membrane potential (AID 720635). Note: potency is the fitted concentration of half-maximal effect. The gist of the method:
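Mitochondrial membrane potential tracked with Mito-MPS dye, red aggregates (ex 540/em 590 nm) against green monomers (ex 490/em 535 nm). Compound treatment 1 hr at 37C, dye 30 min in HepG2.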

The nature of experiment [5]: qHTS assay to test for compound auto fluorescence at 590 nm (red) in HepG2 cells (AID 720674). The gist of the method:
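We screened compounds on adherent HepG2 cells, incubating them for an hour at 37 C in 5% CO2 before reading emission at 590 nm under 540 nm excitation; values reflect equivalence to Rose Bengal sodium fluorescence.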

Experiment [6] is described as follows: qHTS assay to test for compound auto fluorescence at 535 nm (green) in HepG2 cells (AID 720675).
The nature of experiment [7]: qHTS assay to test for compound auto fluorescence at 460 nm (blue) in HEK293 cells (AID 720678). The method, boiled down: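 Measured: blue fluorescence (Ex 405/Em 460 nm) of compound-treated HEK293 cells, incubated overnight at 37C with 5% CO2 and scaled to triamterene equivalents.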
Experiment [8] can be described thus: qHTS assay to test for compound auto fluorescence at 590 nm (red) in HEK293 cells (AID 720679). The gist of the method:
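Using HEK293 cells at 2,000 per well, the screen added 23 nL of each compound after cell attachment and incubated overnight (37C, 5% CO2). The plate reader then captured red-label fluorescence, Ex/Em 540/590nm.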

Experiment [9] in a line: qHTS assay for small molecules that induce genotoxicity in human embryonic kidney cells expressing luciferase-tagged ATAD5 (AID 651632). Note: nearly all actives have a fitted effect of over 15% in size. The method, boiled down: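 A rise in luciferase signal from ATAD5-tagged HEK293T cells marks genetic stress. Cells were exposed to compounds for 16 hr at 37C, 5% CO2, then luciferase was quantified after a 30 min room-temperature incubation with Amplite.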

Records with an inconclusive call do not appear. The source made the active and inactive calls. Unless noted, calls come from the whole dose curve; as a rule, active = well fitted curve in the direction sought with a large enough effect in the repeat runs; inconclusive = weak or mixed curves; inactive = no such curve, though single readings can be large; an effect the other way counts as inactive or inconclusive.

With `CC(=O)O[C@H]1CC[C@@]2(C)C(=CC[C@H]3[C@@H]4CC[C@H](C(C)=O)[C@@]4(C)CC[C@@H]32)C1`, the Potency result in experiment [1], in experiment [2], in [3], in experiment [4], in [5] and in [6] was “inactive” throughout. Besides, the Potency entry in experiment [7] and in experiment [8] was “inactive” each time.
On to `Nc1nc(=O)n([C@@H]2CS[C@H](CO)O2)cc1F`, for which the Potency entry in experiment [1], in experiment [2], in experiment [3], in experiment [4], in experiment [5] and in [6] was “inactive” throughout. Moreover, the Potency entry in [7] and in experiment [8] was “inactive” throughout.
With `Clc1ccc(COC(Cn2ccnc2)c2ccc(Cl)cc2Cl)c(Cl)c1` (configuration not stated), the Potency entry in experiment [9], in experiment [3], in experiment [5], in experiment [6], in [7] and in experiment [8] was “inactive” each time.
Turning to `CC(C)(C)NC(=O)[C@H]1CC[C@H]2[C@@H]3CC=C4C=C(C(=O)O)CC[C@]4(C)[C@H]3CC[C@]12C`, the Potency result in experiment [9], in [2], in experiment [3], in experiment [5], in [6] and in [7] was “inactive” each time. In addition, the Potency result in experiment [8] is “inactive”.
For the compound `C#C[C@]1(O)CC[C@H]2[C@@H]3CCC4=CCCC[C@@H]4[C@H]3C(=C)C[C@@]21CC`, the Potency result in [9], in experiment [2], in [3], in experiment [5], in [6] and in experiment [7] was “inactive” in each case. Also, the Potency entry in experiment [8] was “inactive”.
Turning to `CN1CCN(CCCN2c3ccccc3Sc3ccccc32)CC1`, the Potency result in experiment [9], in [2], in experiment [5], in experiment [6], in experiment [7] and in [8] was “inactive” in each case.
On to `CCOC(=O)[C@H](CS)NCCN[C@@H](CS)C(=O)OCC`, for which the Potency entry in experiment [9], in [2], in experiment [3], in experiment [5], in experiment [6] and in experiment [7] was “inactive” throughout. Further, in experiment [8], the Potency result is “inactive”.
Turning to `COc1ccc(/C=C/C(=O)OCCC(C)C)cc1`, the Potency result in [1], in experiment [2], in [3], in experiment [4], in [5] and in experiment [6] was “inactive” throughout. Moreover, the Potency result in [7] and in experiment [8] was “inactive” throughout.
`C=Cc1c(C)c2cc3nc(cc4[nH]c(cc5nc(cc1[nH]2)C(C)=C5CCC(=O)OC)c(CCC(=O)O)c4C)[C@@]1(C)C3=CC=C(C(=O)OC)[C@H]1C(=O)OC`: the Potency entry in experiment [9], in experiment [3], in experiment [5], in experiment [6], in experiment [7] and in experiment [8] was “inactive” in each case. Besides, in experiment [4], the Potency was 1.88 µM (active).
Turning to `CCC(=O)OCC(=O)[C@@]1(OC(=O)CC)[C@@H](C)C[C@H]2[C@@H]3CCC4=CC(=O)C=C[C@]4(C)[C@@]3(F)[C@@H](O)C[C@@]21C`, the Potency result in experiment [9], in experiment [2], in experiment [5], in [6], in experiment [7] and in experiment [8] was “inactive” throughout. The Potency in experiment [4] was 23.7 µM (active).
For `CCCCCCCCCCCCCCCCCC[N+](C)(C)CCC[Si](OC)(OC)OC`, the Potency result in experiment [9], in experiment [2], in [3], in experiment [5], in experiment [6] and in experiment [7] was “inactive” throughout. Moreover, the Potency entry in experiment [8] was “inactive”.
With `CC(C)(C)c1ccc(CN2CCN(C(c3ccccc3)c3ccc(Cl)cc3)CC2)cc1` (configuration not stated), the Potency entry in [9], in [3], in experiment [5], in experiment [6], in experiment [7] and in experiment [8] was “inactive” throughout.
Regarding `CC(=O)[C@@]1(O)CC[C@H]2[C@@H]3C=C(Cl)C4=CC(=O)CC[C@]4(C)[C@H]3CC[C@@]21C`, the Potency result in experiment [9], in [2], in experiment [3], in [5], in experiment [6] and in [7] was “inactive” throughout. Further, the Potency result in experiment [8] was “inactive”.
Consider `COc1ccccc1N1CCN(CCCC(=O)c2ccc(F)cc2)CC1`, for which the Potency entry in experiment [9], in experiment [2], in [3], in experiment [5], in experiment [6] and in experiment [7] was “inactive” each time. Moreover, in [8], the Potency entry was “inactive”.
For the compound `CNC(=O)[C@H](Cc1c[nH]c2ccccc12)NC(=O)[C@@H](CC(=O)NO)CC(C)C`, the Potency result in experiment [1], in [2], in experiment [3], in experiment [4], in experiment [5] and in experiment [6] was “inactive” in each case. Also, the Potency entry in [7] and in [8] was “inactive” each time.
On to `[O]=[Bi][O][Bi]=[O]`, for which the Potency result in [1], in experiment [2], in experiment [3], in experiment [4], in experiment [5] and in experiment [6] was “inactive” throughout. The Potency entry in experiment [7] was “inactive”.
Turning to `CCCCCCCC(=O)CC[C@@H]1[C@@H](C/C=C\CCCC(=O)OC(C)C)[C@@H](O)C[C@H]1O`, the Potency result in experiment [9], in experiment [5], in [6], in [7] and in experiment [8] was “inactive” in each case. Also, the Potency in [3] and in experiment [4] was 26.6 µM (active) throughout.
For `CCC(=O)c1ccc2c(c1)N(CCCN1CCN(CCO)CC1)c1ccccc1S2`, the Potency result in [9], in experiment [3], in experiment [5], in experiment [6], in experiment [7] and in experiment [8] was “inactive” each time. In experiment [2], the Potency was 26.6 µM (active).
For the compound `CC(CN(C)C)CN1c2ccccc2Sc2ccc(C(F)(F)F)cc21` (configuration not stated), the Potency result in [9], in experiment [2], in experiment [3], in experiment [5], in experiment [6] and in experiment [7] was “inactive” in each case. In addition, in experiment [8], the Potency result was “inactive”.
As for `CC(=O)Oc1cc(C)c(OC(C)=O)c2ccccc12`, the Potency result in experiment [9], in experiment [2], in experiment [3], in experiment [5], in [6] and in experiment [7] was “inactive” in each case. Further, in experiment [8], the Potency result was “inactive”.
On to `CCCC(CCC)C(N)=O`, for which the Potency result in [1], in [2], in experiment [3], in [4], in experiment [5] and in experiment [6] was “inactive” each time. In addition, the Potency entry in experiment [7] and in [8] was “inactive” each time.
For the compound `CC[C@@]1(O)C[C@H](O[C@H]2C[C@H](N(C)C)[C@H](O[C@H]3C[C@H](O)[C@H](O[C@H]4CCC(=O)[C@H](C)O4)[C@H](C)O3)[C@H](C)O2)c2c(cc3c(c2O)C(=O)c2c(O)cccc2C3=O)[C@H]1C(=O)OC`, the Potency result in experiment [1], in experiment [3], in experiment [5], in experiment [6], in [7] and in experiment [8] was “inactive” throughout. The Potency was 15 µM (active) in [2] and 1.68 µM (active) in experiment [4].
